Outcome data for 13 compounds are collected here from PubChem BioAssay AID651860 (Broad Institute, 2012).

Entries with a potency or affinity are not part of this list. Calls of active or inactive are those of the source.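 Rule for the calls: active = compounds lowering HepG2 cell ATP luminescence with a fitted half-maximal concentration at most twice the top tested dose; inconclusive = flat fit with 30 to 70 percent signal loss, or poor fit; inactive = the rest.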

The nature of the assay: HepG2 cell cytotoxicity, dose response, cytotoxicity control, luminescence plate reader, powder samples, set 2 (AID 651860). Conditions: HepG2 viability, CellTiter-Glo ATP luminescence, 48 h; series mostly up to 26 µM.
With `O=C(O)c1ccccc1C(=O)NC[C@@H]1c2ccccc2CCN1C(=O)[C@@H]1CCCC[C@@H]1C(=O)O`, the call was inactive.

On to `CCOC(=O)C(C(=O)OCC)c1cc(CNS(=O)(=O)c2ccc(C)cc2C)c2ccccc2n1`, for which the outcome was inactive.

Consider `O=C(O)[C@H]1CCCC[C@H]1C(=O)N1CCc2ccccc2[C@H]1CNc1nc(Cl)nc2ccccc12`, for which the compound was classed as inactive.

With `Cc1ccc(S(=O)(=O)NNc2nc(C(C(=O)OC(C)C)C(=O)C(F)(F)F)nc3ccccc23)cc1` (stereo not drawn), the compound was classed as inactive.

Take `C=CC(=O)NC[C@@H]1c2ccccc2CCN1C(=O)[C@@H]1CCCC[C@@H]1C(=O)O`: the compound was classed as inactive.

Turning to `Cc1cc(C)c(S(=O)(=O)Nc2nc(N(C)C)nc3ccccc23)c(C)c1`, the outcome was inactive.

For `O=C1c2ccccc2C(=O)N1C[C@@H]1c2ccccc2CCN1C(=O)C1CCCCC1`, the compound was classed as inactive.

Turning to `Cc1ccccc1S(=O)(=O)Nc1cc(C(C(=O)OC(C)C)C(=O)C(F)(F)F)c(O)c2ccccc12` (stereo not drawn), the compound was classed as inactive.

For `O=C(O)C1CCCCC1C(=O)N1CCc2ccccc2C1CN1C(=O)c2ccccc2S1(=O)=O` (stereo not drawn), the compound was called inactive.

Consider `O=C(O)[C@H]1CCCC[C@H]1C(=O)N1CCc2ccccc2[C@H]1CNS(=O)(=O)c1ccc([N+](=O)[O-])cc1`, for which the result was inactive.

`O=C(NCCc1ccccc1)c1ccccc1C(=O)NC[C@@H]1c2ccccc2CCN1C(=O)C1CCCCC1C(=O)O` (stereo partly drawn): the compound was classed as inactive.

`C[C@H](NC(=O)C1CCCC[C@H]1C(=O)O)c1ccccc1` (mixture of isomers): the compound was classed as inactive.

Consider `O=C(O)c1ccccc1C(=O)N1CCc2ccccc2C1CN1C(=O)c2ccccc2C1=O` (stereo not drawn), for which the compound was called inactive.
